Source: PubChem BioAssay (NCI)
This is part of a sample that, as a whole, favours compounds with a hit. Of some 83,000 tested, about 20% had one in any assay.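 Treatment: one concentration, 48 hours, 96-well format. Scoring: percent growth, with anything below 10 considered active.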 Calls of active or inactive are those of the source.

test system: ACHN renal; assay: NCI-60 one-dose screen, 48 h (100 = growth as untreated, 0 = no growth, -100 = all killed); settings: 10 µM unless noted
Protocol: Growth inhibition of the ACHN human tumor cell line is measured as a screen for anti-cancer activity. Cells are grown in 96 well plates and exposed to the test compound for 48 hours. Compounds are tested at a single concentration, which is 10^-5 M for most compounds. The reported endpoint is percent growth (GI% or GIPRCNT), where numbers from 0 - 100% represent growth inhibition, and numbers from -100% - 0 represent cell death. For example, a value of 40 represents 60% growth inhibition. A value of 0 means no net growth occurred over the course of the experiment. A value of -40 indicates 40% of cells at the beginning of the experiment died by the end of the experiment. A value of -100 means all cells are dead at the end of the experiment.
NCI-60 Human Tumor Cell Lines Screen was performed using the standard one-dose NCI protocol, which is described in more detail at https://dtp.cancer.gov/discovery_development/nci-60/default.htm.
Compounds with GIPRCNT values below 10 were considered active. Activity score was based on GIPRCNT using the following formula: […]
Score is 0 for GIPRCNT values of 100 or above, 50 for GIPRCNT values of 0, and 100 for GIPRCNT values of -100.

Row | Structure (SMILES) | growth
1 | COc1cccc(CNC(=O)c2cccc(C3CC(=O)c4c(cc(OC)c(OC)c4OC)O3)c2)c1 (stereo not given) | 47.9% (inactive)
2 | O=C(O)CC1Cc2ccccc2C1C(=O)O (stereo not given) | 109% (inactive)
3 | CC1(C)NCCC[C@]2(C)[C@H]3CC=C4[C@@H]5C[C@](C)(COC(=O)c6ccccc6C(=O)O)CC[C@]5(C)CC[C@@]4(C)[C@]3(C)CC[C@@H]12 | 43.3% (inactive)
4 | Oc1ccc(N=Nc2ccc(N=Nc3ccccc3)cc2)cc1 | 30.8% (inactive)
5 | C=CCN(C)C | 105% (inactive)
6 | CSc1nc(N)n2nccc2n1 | 112% (inactive)
7 | COc1ccc(-c2nc(Nc3nc4ccccc4[nH]3)nc(N)c2C#N)cc1 | 96.6% (inactive)
8 | COc1cc(-c2nn(-c3ccc(NC(=O)c4cc(Cl)cc(Cl)c4)cc3)cc2-c2ccncc2)ccc1Cl | 94.9% (inactive)
9 | CCCNC(=O)Oc1ccc(/C(=C(/CC)Cc2ccccc2)c2ccc(OCCN(CC)CC)cc2)cc1 | 90.1% (inactive)
10 | CCCNC(=O)Oc1ccc(/C(=C(/C)Cc2ccc(OC)cc2)c2ccc(OCCN3CCCC3)cc2)cc1 | 78.6% (inactive)
11 | O=C1C(=O)c2ccccc2C(O)=C1CCCc1ccc(Oc2ccccc2)cc1 | 59.4% (inactive)
12 | N=c1c2c(=O)n3c(nc2nc2sc4ccc(Cl)cc4n12)-c1ccccc1Sc1ccccc1-3 | 14.7% (inactive)
13 | CC(C)(C)c1ccc(OCCOC(=O)CBr)cc1 | 85.9% (inactive)
14 | CCCC[N+](C)(N)CCCC | 99.7% (inactive)
15 | Clc1ccc(N/N=C(\c2ccccc2)c2ccccn2)nc1 | 8.31% (active)
16 | COc1ccccc1Cn1cc2c(c1)-c1oncc1CC2 | 55.5% (inactive)
17 | Cn1cnc2nc[nH]c2c1=S | 97% (inactive)
18 | COc1cc(OC)cc(-c2ccc(-c3ccc(C(=N)N)cc3)s2)c1 | -90% (active)
19 | CC(=O)Nc1nc(C)c(C(=O)NN)s1 | 93.6% (inactive)
20 | c1cc[c]([Bi]([c]2ccccc2)[c]2ccccc2)cc1 | 105% (inactive)

Row | Structure (SMILES) | growth
21 | CCN(CC)c1ccc2nc3ccc(N=Nc4ccc(O)cc4)cc3[n+](-c3ccccc3)c2c1 | 60.2% (inactive)
22 | COc1cc(-c2c3c(cn2CCN2CCCCC2)-c2oncc2CC3)cc(OC)c1OC | 89.7% (inactive)
23 | CCCCCCCCC1OC1CCCCCCCC(=O)O (stereo not given) | 103% (inactive)
24 | C=CN(C)S(C)(=O)=O | 39.5% (inactive)
25 | CCOP1(=O)CC(C)=C(Cl)C(P(=O)(O)O)C1 (stereo not given) | 101% (inactive)
26 | O=C(Nc1ccc(-n2cc(-c3ccncc3)c(-c3ccc(Cl)c(O)c3)n2)cc1)Nc1ccc(Cl)c(C(F)(F)F)c1 | 2.3% (active)
27 | Nc1cc(N)c2nc(-c3ccccc3)c(NCCc3ccc(Cl)c(Cl)c3)nc2c1 | -100% (active)
28 | Oc1ccc([S+](c2ccc(O)cc2)c2ccc(O)cc2)cc1 | 106% (inactive)
29 | Cc1ccc2c(O)c(O)cc(NC(C)CCCN)c2n1 (stereo not given) | 108% (inactive)
30 | CC[C@H](Nc1ncnc2nc[nH]c12)c1nc2cccc(NCc3ccc(C(=O)NO)o3)c2c(=O)n1-c1ccccc1 | 97.3% (inactive)
31 | COc1ccc(-c2nc(SCC(C)C)nc(Nc3ccc([N+](=O)[O-])cc3)c2C#N)cc1 | 41.7% (inactive)
32 | CCCC(=O)NNc1[nH]c(-c2ccc(OC)cc2)cc1C(=O)OCC | 73.1% (inactive)
33 | CC(=O)/C(=C\c1c(-c2ccccc2)[nH]c2ccccc12)S(=O)(=O)c1ccccc1 | 28.2% (inactive)
34 | Cc1ncc(C(=O)Nc2ccc(CN3CCN(C)CC3)c(C(F)(F)F)c2)cc1C#Cc1c(N)ncc2ccccc12 | -100% (active)
35 | Cc1nc(N)sc1C(=O)NCCO | 103% (inactive)
36 | CCOC(=O)c1c(C)oc2ncnc(Nc3ccc(NC(=O)Nc4ccc(CC)cc4)cc3)c12 | 98.9% (inactive)
37 | CCOC(=O)C1=C(C(F)(F)F)NC(=S)NC1CN1C(=O)c2ccccc2C1=O (stereo not given) | 105% (inactive)
38 | CC(=O)Nc1ccc(CC#N)cc1Br | 109% (inactive)
39 | CCC(CCCN1C(=O)c2ccccc2C1=O)Nc1cc(OC)cc2c(C)ccnc12 (stereo not given) | 100% (inactive)
40 | COc1cc(Cn2ccc3c2-c2oncc2CC3)cc(OC)c1 | 47.2% (inactive)
